This passage reports growth results from PubChem BioAssay (NCI).

Among the test systems are SK-MEL-2 melanoma; EKVX NSCLC; SN12C renal; UO-31 renal; TK-10 renal; ACHN renal; CAKI-1 renal; A498 renal; CCRF-CEM leukemia; MOLT-4 leukemia.
Holding throughout (assay): NCI-60 one-dose screen, 48 h (100 = growth as untreated, 0 = no growth, -100 = all killed)
Conditions in all cases: 10 µM unless noted

Compounds without any hit were thinned out: in the full panel of roughly 83,000, 20% have a hit.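 Interpretation: 100, growth as untreated; towards 0, rising growth inhibition; 0, no net growth; 0 to -100, cell death. Compounds scoring below 10 were considered active.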 A number with no mark means an inactive call. Activity calls are given as the source filed them.

In the case of `COc1ccc(C(C)=O)cc1S(=O)(=O)Nc1c(N)nc(SC)[nH]c1=O`, the growth in the assay with SK-MEL-2 melanoma is 111%; in the assay on EKVX NSCLC, 101%; in the assay on SN12C renal it was 103%; in the assay on UO-31 renal it was 94.5%; in the assay with TK-10 renal, 109%; in the assay with ACHN renal, 106%. Also, the growth was 93.2% with CAKI-1 renal, 106% in the assay on A498 renal, 107% with CCRF-CEM leukemia and 99.6% in the assay on MOLT-4 leukemia.
Regarding `NNc1nc(-c2cccnc2)nc2c1sc(=S)n2-c1ccccc1`, the growth was 68% in the assay with SK-MEL-2 melanoma; 95.1% with EKVX NSCLC; 102% with SN12C renal; 79.3% with UO-31 renal; 83.6% in the assay with TK-10 renal; 106% in the assay with ACHN renal. Besides, the growth with CAKI-1 renal is 97.9%; in the assay on A498 renal, 124%; in the assay with CCRF-CEM leukemia it was 90.5%; in the assay with MOLT-4 leukemia, 86%.
As for `O=C1NC2(Nc3ccccc31)C(=O)Nc1c(Cl)cc(Cl)cc12` (stereo not given), the growth in the assay with SK-MEL-2 melanoma was 119%; with EKVX NSCLC, 98.8%; in the assay on SN12C renal, 106%; in the assay with UO-31 renal, 78.5%; in the assay with TK-10 renal it was 206%; in the assay on ACHN renal, 107%. In addition, the growth in the assay on CAKI-1 renal is 85.1%; in the assay on A498 renal it was 106%; with CCRF-CEM leukemia it was 103%; in the assay on MOLT-4 leukemia, 93%.
For the compound `C#CCNC(=O)[C@H](CC)[C@H]1CC[C@H](C)[C@H]([C@@H](C)[C@H](O)[C@H](C)C(=O)[C@H](CC)C2O[C@]3(C=CC(=O)[C@]4(CC[C@@](C)([C@H]5CC[C@](O)(CC)[C@H](C)O5)O4)O3)[C@H](C)C[C@@H]2C)O1` (stereo not given in full), the growth is 45% with SK-MEL-2 melanoma; 51.3% with EKVX NSCLC; 48.7% with SN12C renal; 47.9% in the assay on UO-31 renal; 87.1% in the assay with TK-10 renal; 45% in the assay with ACHN renal. In addition, the growth in the assay on CAKI-1 renal was 17.4%; in the assay with A498 renal it was 38.5%; in the assay with CCRF-CEM leukemia it was 27.3%; in the assay on MOLT-4 leukemia it was 32.4%.
On to `O=C1/C(=C/c2ccc([N+](=O)[O-])cc2)COc2ccc(O)cc21`, for which the growth with SK-MEL-2 melanoma was 109%; with EKVX NSCLC, 92.3%; with SN12C renal, 76.8%; in the assay on UO-31 renal, 53.7%; with TK-10 renal, 92.7%; with ACHN renal it was 82.7%. For the same compound, the growth in the assay on CAKI-1 renal was 63.6%; in the assay with A498 renal, 99.5%; in the assay with CCRF-CEM leukemia it was 3.96% (active); in the assay with MOLT-4 leukemia, 39.3%.
As to `CCc1ccc(CCCC(=O)O)cc1`, the growth was 103% in the assay with SK-MEL-2 melanoma; 96.3% in the assay with EKVX NSCLC; 93.7% in the assay on SN12C renal; 92.1% in the assay on UO-31 renal; 99.9% with TK-10 renal; 101% in the assay on ACHN renal. In addition, the growth was 94% in the assay with CAKI-1 renal, 95% with A498 renal, 104% in the assay on CCRF-CEM leukemia and 98.8% in the assay on MOLT-4 leukemia.
As to `O=C(Nc1ccc(Oc2cccc(Cl)c2)c(Cl)c1)c1cccnc1`, the growth with SK-MEL-2 melanoma was 44.1%; in the assay with EKVX NSCLC, 50.9%; in the assay on SN12C renal, 43.4%; in the assay with UO-31 renal, 44.1%; in the assay with TK-10 renal, 59.8%; in the assay on ACHN renal it was 41.7%. In addition, the growth in the assay with CAKI-1 renal was 30.6%; in the assay with A498 renal it was -3.1% (active); in the assay on CCRF-CEM leukemia it was 17.5%; with MOLT-4 leukemia, 37.4%.
In the case of `CC1CCN(S(=O)(=O)c2ccc(S(=O)(=O)N3CCCC(c4nc5c(nnn5Cc5cccc(Cl)c5)c(=O)[nH]4)C3)cc2)CC1` (stereo not given), the growth is 46.9% in the assay with SK-MEL-2 melanoma; 69.1% with EKVX NSCLC; 47.3% in the assay with SN12C renal; 43.1% with UO-31 renal; 71.5% with TK-10 renal; 71.7% in the assay on ACHN renal. For the same compound, the growth in the assay with CAKI-1 renal was 22.2%; in the assay with A498 renal, 38%; with CCRF-CEM leukemia, 15.2%; in the assay on MOLT-4 leukemia, 19.2%.
On to `Cc1ccc(C2=Nc3c(N)ncnc3NC(c3cccc(Nc4ccnc5cc(C(F)(F)F)ccc45)c3)C2)cc1` (stereo not given), for which the growth is -11.1% (active) in the assay with SK-MEL-2 melanoma; 25.2% with EKVX NSCLC; 50% in the assay with SN12C renal; 26.4% in the assay on UO-31 renal; 64.7% in the assay on TK-10 renal; 58.1% in the assay on ACHN renal. Further, the growth with CAKI-1 renal was 21%; in the assay with A498 renal it was 47.8%; in the assay on CCRF-CEM leukemia it was 4.56% (active); in the assay with MOLT-4 leukemia it was -2.37% (active).
`CCCOC(=O)Nc1nc2ccc(SCC(C)C)cc2s1`: the growth with SK-MEL-2 melanoma is 48.6%; in the assay on EKVX NSCLC, 52.3%; in the assay with SN12C renal, 44.4%; with UO-31 renal, 44.8%; in the assay on TK-10 renal, 50.4%; in the assay with ACHN renal it was 51.9%. Also, the growth in the assay with CAKI-1 renal was 49.1%; in the assay on A498 renal, 40.8%; in the assay with CCRF-CEM leukemia it was 22.9%; with MOLT-4 leukemia, 33.8%.
For the compound `O=C(/C=C/c1ccco1)Nc1ncc(Cc2cccc(C(F)(F)F)c2)s1`, the growth in the assay on SK-MEL-2 melanoma is 23.4%; with EKVX NSCLC, 25%; in the assay with SN12C renal, 20.9%; in the assay on UO-31 renal, 11.8%; in the assay on TK-10 renal, 33.6%; in the assay on ACHN renal it was 11.7%. Moreover, the growth in the assay on CAKI-1 renal is 20.5%; with A498 renal, -6.36% (active); with CCRF-CEM leukemia it was 14.5%; with MOLT-4 leukemia, 14%.
